Measured values taken from PubChem BioAssay (Tox21).
Inconclusive results are not listed. Entries that show only a call come without a potency. The source made the active and inactive calls. Unless noted, the call rests on the fitted dose curve; in most records, active means well fitted curve in the direction sought with a large enough effect in the repeat runs; inconclusive means weak or mixed curves; inactive means no such curve, though single readings can be large; an effect the other way counts as inactive or inconclusive.

Key:
[1] = qHTS assay to identify small molecule agonists of the peroxisome proliferator-activated receptor delta (PPARd) signaling pathway - cell viability counter screen (AID 743211); further: nearly all actives have a fitted effect of over 55% in size
In short: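 HEK293H PPARd-bla, 3000 cells/well; 5 h preincubation 37C/5% CO2; cpd in DMSO, 17 h 37C; B/G FRET substrate 2 h RT; CellTiter-Glo 30 min RT, luminescence.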

[2] = target: Peroxisome proliferator-activated receptor delta (Homo sapiens) (UniProt Q03181); experiment: qHTS assay to identify small molecule agonists of the peroxisome proliferator-activated receptor delta (PPARd) signaling pathway (AID 743212; calls by dose curve;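 further: HEK293H cells with PPARd UAS beta-lactamase reporter GeneBLAzer system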)
In short: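 Steps: seed PPARd-bla HEK293H cells; incubate 5 h, 37 C, 5% CO2; add compounds in DMSO; incubate, 37 C; add LiveBLAzer B/G FRET substrate; hold 2 h at room temperature; measure fluorescence.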

[3] = qHTS assay to identify small molecule antagonists of the peroxisome proliferator-activated receptor delta (PPARd) signaling pathway - cell viability counter screen (AID 743213); further: nearly all actives have a fitted effect of over 50% in size
In short: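 CellTiter-Glo was added to PPARd-bla HEK293H wells following 17 h compound treatment in the presence of 300 nM L165041. Luminescence was recorded after 30 min at room temperature.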

[4] = qHTS assay to identify small molecule agonists of the farnesoid-X-receptor (FXR) signaling pathway - cell viability counter screen (AID 743218); further: nearly all actives have a fitted effect of over 45% in size
In short: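 Viability of FXR-bla HEK 293T cells is measured by ATP-based CellTiter-Glo luminescence following 16 h compound treatment at 37 C and a prior 2 h room-temperature beta-lactamase substrate step.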

[5] = qHTS assay to identify small molecule antagonists of the farnesoid-X-receptor (FXR) signaling pathway - cell viability counter screen (AID 743221; active means well fitted cell-killing curve with a large enough effect in the repeat runs, not every such curve was filed as active; further: nearly all actives have a fitted effect of over 50% in size)
In short: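 Luminescence from CellTiter-Glo measures cytotoxicity in GeneBLAzer FXR-UAS-bla HEK 293T cells. Cells were exposed to compounds with 50 uM chenodeoxycholic acid (final) for 16 h at 37 C, in wells also used for the reporter readout.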

[6] = target: Vitamin D3 receptor (Homo sapiens) (UniProt P11473); experiment: qHTS assay to identify small molecule agonists of the vitamin D receptor (VDR) signaling pathway (AID 743222; calls by dose curve)
In short: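 Fluorescence from cleaved LiveBLAzer B/G FRET substrate served as readout. VDR-bla cells had been treated 16 h at 37C with test compounds in DMSO, following a 4 h settling period, and substrate was loaded for 2 h at RT.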

[7] = target: Vitamin D3 receptor (Homo sapiens) (UniProt P11473); experiment: qHTS assay to identify small molecule antagonists of the vitamin D receptor (VDR) signaling pathway (AID 743223; active means well fitted inhibition curve with a large enough effect in the signal ratio in the repeat runs, not every such curve was filed as active; the % refers to the signal ratio)
In short: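 Antagonist mode uses 1alpha,25-dihydroxyvitamin D3 at 3 nM final as stimulus. VDR-bla cells receive compounds in DMSO, incubate 16 h at 37C, then a beta-lactamase FRET substrate for 2 h at room temperature before fluorescence measurement.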

[8] = qHTS assay to identify small molecule agonists of the vitamin D receptor (VDR) signaling pathway - cell viability counter screen (AID 743224); further: series mostly up to about 63 µM; nearly all actives have a fitted effect of over 50% in size
In short: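 Compounds were pin-transferred onto VDR-bla cells plated 4 h earlier; following 16 h incubation at 37C, cell viability was quantified by CellTiter-Glo luminescence after 30 min at room temperature.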

[9] = qHTS assay to identify small molecule antagonists of the vitamin D receptor (VDR) signaling pathway - cell viability counter screen (AID 743225); further: nearly all actives have a fitted effect of over 50% in size
In short: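 Read-out: CellTiter-Glo luminescence measured 30 min after reagent addition at room temperature. Cells were VDR-bla HEK 293T exposed 16 h at 37C, 5% CO2, to compound with 3 nM final calcitriol agonist.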

[10] = qHTS assay to identify small molecule agonists of the NFkB signaling pathway (AID 1159509; active means well fitted curve in the direction sought with a large enough effect in the signal ratio in the repeat runs, not every such curve was filed as active; the % refers to the signal ratio; further: series mostly up to about 61 µM)
In short: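 Beta-lactamase reporter assay run in quantitative high-throughput format on an NF-kB-responsive ME-180 line, with 5 hr compound treatment and a FRET-based blue/green fluorescence readout.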

[11] = qHTS assay to identify small molecule agonists of the NFkB signaling pathway - cell viability counter screen (AID 1159515; calls by dose curve; further: series mostly up to about 61 µM; nearly all actives have a fitted effect of over 55% in size)
In short: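 Parallel cytotoxicity counter screen in ME-180 cells carrying an NFkB-response-element beta-lactamase reporter, 2,000 cells/well. Compound exposure lasted 5 hr at 37 C, 5% CO2. Cell viability was quantified by CellTiter-Glo luminescence.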

[12] = qHTS assay to identify small molecule antagonists of the retinoid-related orphan receptor gamma (ROR-gamma) signaling pathway - cell viability counter screen (AID 1159520); further: nearly all actives have a fitted effect of over 50% in size
In short: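 Cytotoxicity was read from cellular ATP (CellTiter-Glo luminescence) after 16 hr at 37 C with 1 uM doxycycline induction. The inducer was added 2 hr after compound transfer to Tet-on ROR gamma CHO cells.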

[13] = qHTS assay to identify small molecule agonists of the AP-1 signaling pathway - cell viability counter screen (AID 1159525; calls by dose curve; further: nearly all actives have a fitted effect of over 55% in size)
In short: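 Intracellular ATP by Cell Titer Glo luminescence (30 min, RT) in the same ME-180 AP-1-bla wells after the 5 h compound exposure at 37 °C. Normalised to tetra n-octyl ammonium bromide and DMSO controls.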

[14] = qHTS assay to identify small molecule agonists of the AP-1 signaling pathway (AID 1159526; calls by dose curve)
[15] = target: Peroxisome proliferator-activated receptor delta (Homo sapiens) (UniProt Q03181); experiment: qHTS assay to identify small molecule antagonists of the peroxisome proliferator-activated receptor delta (PPARd) signaling pathway (AID 743215; active means well fitted inhibition curve with a large enough effect in the signal ratio in the repeat runs, not every such curve was filed as active; the % refers to the signal ratio;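 further: cells stimulated with agonist L165041 at 300 nM final during compound exposure; series mostly up to about 62 µM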)
In short: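 Plated HEK293H PPARd-bla cells rested 5 h at 37 C and 5% CO2. Compound, then agonist L165041 at 300 nM final, was added; 17 h at 37 C followed. Substrate loading, 2 h room temperature, fluorescence measured.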

[16] = target: Nuclear receptor ROR-gamma (Homo sapiens) (UniProt P51449); experiment: qHTS assay to identify small molecule antagonists of the retinoid-related orphan receptor gamma (ROR-gamma) signaling pathway (AID 1159521; further: nearly all actives have a fitted effect of over 50% in size; further: potency means the concentration at half of the fitted maximal effect)
In short: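 CHO Tet-on RORγ, RORE-luc reporter. Cpd 2 h pre-incubation, then dox hyclate 1 uM final, 16 h, 37 C/5% CO2. ONE-Glo luminescence; decrease = antagonist.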

[17] = qHTS assay to identify small molecule agonists of the endoplasmic reticulum stress response signaling pathway - cell viability counter screen (AID 1159517; calls by dose curve)
In short: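 After overnight attachment, ESRE-bla HeLa cells were treated with Tox21 library compounds for 5 hr. CellTiter-Glo luminescence, read 30 min post-addition at room temperature, reported viability.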

[18] = target: Bile acid receptor (Homo sapiens) (UniProt Q96RI1); experiment: qHTS assay to identify small molecule antagonists of the farnesoid-X-receptor (FXR) signaling pathway (AID 743217; active means well fitted inhibition curve with a large enough effect in the signal ratio in the repeat runs, not every such curve was filed as active; the % refers to the signal ratio)
In short: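 Screen of the Tox21 10K library in quantitative HTS format using FXR-UAS-bla HEK 293T reporter cells. Agonist chenodeoxycholic acid, 50 uM final, added with compounds; 16 h incubation at 37 °C; beta-lactamase FRET fluorescence measured.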

Chain of Peroxisome proliferator-activated receptor delta (Homo sapiens) (Q03181 whole entry, looked up): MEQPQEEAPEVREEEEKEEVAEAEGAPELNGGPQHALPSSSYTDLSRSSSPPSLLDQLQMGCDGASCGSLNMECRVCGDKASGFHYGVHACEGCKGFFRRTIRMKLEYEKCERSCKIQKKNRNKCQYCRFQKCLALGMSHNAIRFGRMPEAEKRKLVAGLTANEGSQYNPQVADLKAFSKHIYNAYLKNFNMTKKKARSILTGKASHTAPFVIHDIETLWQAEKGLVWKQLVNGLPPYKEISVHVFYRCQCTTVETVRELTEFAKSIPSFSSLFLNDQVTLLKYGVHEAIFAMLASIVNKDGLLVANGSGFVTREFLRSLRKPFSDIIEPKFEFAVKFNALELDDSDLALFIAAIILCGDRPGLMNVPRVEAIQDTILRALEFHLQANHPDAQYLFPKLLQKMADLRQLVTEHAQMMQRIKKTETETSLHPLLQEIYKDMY
Chain of Vitamin D3 receptor (Homo sapiens) (P11473 whole entry, looked up): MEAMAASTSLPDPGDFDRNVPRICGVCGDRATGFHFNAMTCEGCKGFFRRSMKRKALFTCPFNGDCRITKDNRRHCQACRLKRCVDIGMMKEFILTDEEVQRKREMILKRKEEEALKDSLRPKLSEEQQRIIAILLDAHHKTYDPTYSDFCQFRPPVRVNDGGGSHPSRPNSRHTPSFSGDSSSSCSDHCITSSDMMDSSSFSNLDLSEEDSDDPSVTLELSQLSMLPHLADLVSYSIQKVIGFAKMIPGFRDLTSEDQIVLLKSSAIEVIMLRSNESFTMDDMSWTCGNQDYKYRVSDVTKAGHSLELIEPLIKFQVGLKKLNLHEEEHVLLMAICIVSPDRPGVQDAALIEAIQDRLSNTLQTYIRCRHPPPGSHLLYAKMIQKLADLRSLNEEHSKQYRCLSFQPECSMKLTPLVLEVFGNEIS
Chain of Bile acid receptor (Homo sapiens) (Q96RI1 whole entry, looked up): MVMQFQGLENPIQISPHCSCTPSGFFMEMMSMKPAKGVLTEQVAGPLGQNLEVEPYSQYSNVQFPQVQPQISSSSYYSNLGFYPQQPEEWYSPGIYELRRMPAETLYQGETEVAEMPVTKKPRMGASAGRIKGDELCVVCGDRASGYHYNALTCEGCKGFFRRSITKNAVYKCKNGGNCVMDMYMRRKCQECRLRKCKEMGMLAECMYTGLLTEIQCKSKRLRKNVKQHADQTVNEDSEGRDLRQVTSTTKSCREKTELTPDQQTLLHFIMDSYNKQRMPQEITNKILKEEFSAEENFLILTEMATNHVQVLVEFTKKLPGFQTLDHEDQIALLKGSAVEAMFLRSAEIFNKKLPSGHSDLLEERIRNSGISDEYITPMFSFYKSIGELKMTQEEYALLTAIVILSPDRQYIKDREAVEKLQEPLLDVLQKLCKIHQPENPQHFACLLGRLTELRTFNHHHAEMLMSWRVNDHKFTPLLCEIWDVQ

CO[C@]1(NC(=O)CSC(F)F)C(=O)N2C(C(=O)O)=C(CSc3nnnn3CCO)CO[C@H]21
Potency [1]: inactive | Potency [2]: inactive | Potency [3]: inactive | Potency [4]: inactive | Potency [5]: inactive | Potency [6]: inactive | Potency [7]: inactive | Potency [8]: inactive | Potency [9]: inactive | Potency [10]: inactive | Potency [11]: inactive | Potency [12]: inactive | Potency [13]: inactive | Potency [14]: inactive

CC(=O)c1ccc([N+](=O)[O-])cc1
Potency [1]: inactive | Potency [2]: inactive | Potency [3]: inactive | Potency [15]: inactive | Potency [4]: inactive | Potency [5]: inactive | Potency [7]: inactive | Potency [8]: inactive | Potency [9]: inactive | Potency [10]: inactive | Potency [11]: inactive | Potency [12]: inactive | Potency [13]: inactive | Potency [14]: inactive

CCC1NC(=O)c2cc(S(N)(=O)=O)c(Cl)cc2N1 (centres undefined)
Potency [1]: inactive | Potency [2]: inactive | Potency [3]: inactive | Potency [4]: inactive | Potency [6]: inactive | Potency [7]: inactive | Potency [8]: inactive | Potency [9]: inactive | Potency [10]: inactive | Potency [11]: inactive | Potency [12]: inactive | Potency [16]: inactive | Potency [13]: inactive | Potency [14]: inactive

CC(CO)CO
Potency [1]: inactive | Potency [2]: inactive | Potency [3]: inactive | Potency [15]: inactive | Potency [4]: inactive | Potency [6]: inactive | Potency [8]: inactive | Potency [9]: inactive | Potency [10]: inactive | Potency [11]: inactive | Potency [12]: inactive | Potency [13]: inactive | Potency [14]: inactive

CC(C)C=O
Potency [1]: inactive | Potency [3]: inactive | Potency [4]: inactive | Potency [5]: inactive | Potency [6]: inactive | Potency [7]: inactive | Potency [8]: inactive | Potency [9]: inactive | Potency [10]: inactive | Potency [11]: inactive | Potency [12]: inactive | Potency [14]: inactive

c1csc(SSc2cccs2)c1
Potency [3]: inactive | Potency [4]: inactive | Potency [6]: inactive | Potency [7]: inactive | Potency [8]: inactive | Potency [9]: inactive | Potency [10]: inactive | Potency [11]: inactive | Potency [17]: inactive | Potency [16]: 24.3 µM (active)

O=C(O)CCc1nc(-c2ccccc2)c(-c2ccccc2)o1
Potency [1]: inactive | Potency [3]: inactive | Potency [15]: inactive | Potency [5]: inactive | Potency [8]: inactive | Potency [9]: inactive | Potency [10]: inactive | Potency [11]: inactive | Potency [12]: inactive | Potency [16]: inactive | Potency [13]: inactive | Potency [14]: inactive

Brc1cc2ccccc2c2ccccc12
Potency [1]: inactive | Potency [3]: inactive | Potency [4]: inactive | Potency [5]: inactive | Potency [8]: inactive | Potency [9]: inactive | Potency [10]: inactive | Potency [11]: inactive | Potency [13]: inactive

Cc1ccccc1S
Potency [1]: inactive | Potency [2]: inactive | Potency [3]: inactive | Potency [15]: inactive | Potency [18]: inactive | Potency [4]: inactive | Potency [5]: inactive | Potency [7]: inactive | Potency [8]: inactive | Potency [9]: inactive | Potency [10]: inactive | Potency [11]: inactive | Potency [12]: inactive | Potency [16]: inactive | Potency [13]: inactive | Potency [14]: inactive
